# Source: PubChem BioAssay (Tox21)
# Values without a mark were called inactive. Results filed as inconclusive are left out. A call without a number means that no potency is given here. Activity calls are given as the source filed them. Unless noted, calls come from the whole dose curve; as a rule, active = well fitted curve in the direction sought with a large enough effect in the repeat runs; inconclusive = weak or mixed curves; inactive = no such curve, though single readings can be large; an effect the other way counts as inactive or inconclusive.
# Assays:
# [1] = qHTS assay to identify small molecule agonists of H2AX (AID 1224845; active = well fitted activation curve with a large enough effect in the signal ratio in the repeat runs, not every such curve was filed as active; the % refers to the signal ratio)
# Outline: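 Phospho-H2AX Ser139 measured by HTRF (ex 320 nm; em 665 and 620 nm) after 24 hr antibody incubation. Compounds, 15 concentrations, 0.76% DMSO, were applied to CHO-K1 cells for 3hr at 37C before lysis.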
# [2] = qHTS assay to identify small molecule agonists of the hypoxia (HIF-1) signaling pathway (AID 1224846; active = well fitted activation curve with a large enough effect in the signal ratio in the repeat runs, not every such curve was filed as active; the % refers to the signal ratio)
# Outline: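 Cell line: CellSensor HRE-bla ME-180; 2,000 cells/well; 0.5% dialyzed FBS; 5 h preincubation; DMSO compound pin transfer; 17 h, 37C, 5% CO2; CCF4-AM added; bla FRET signal scored for activation.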
# [3] = qHTS assay to identify small molecule agonists of H2AX - cell viability counter screen (AID 1224847; calls by dose curve; note: nearly all actives have a fitted effect of over 30% in size; note: potency is the fitted concentration of half-maximal effect;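 for activity change, negative = cytotoxicity: wild-type CHO-K1 cells; top concentration of the series differs between compounds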)
# Outline: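 After overnight plating of 1000 CHO-K1 cells per well, a 15-concentration compound series was applied for 3 hr at 37C. Luminescence from CellTiter-Glo, read following 30 min at room temperature, reflected cell viability.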
# [4] = qHTS assay to identify small molecule antagonists of the estrogen related receptor (ERR) signaling pathway from Tox21 library (AID 1224848); note: nearly all actives have a fitted effect of over 50% in size; note: potency is the fitted concentration of half-maximal effect
# Outline: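 Reading was by luminescence 30 min after ONE-Glo addition. Before that, ERR cells at 2,000 per well had rested 6 h at 37 C/5% CO2 and then received pin-tooled compounds in DMSO for 18 h at 37 C.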
# [5] = qHTS assay to identify small molecule agonists of the estrogen related receptor (ERR) signaling pathway from Tox21 library (AID 1224849; calls by dose curve; note: nearly all actives have a fitted effect of over 15% in size); conditions: ERR reporter cell line, ONE-Glo luciferase, 18 h; at 92.4 µM (top of the series) unless noted
# Outline: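 ERR cells, 6 h pre-incubation 37 C/5% CO2; cpd in DMSO pinned; 18 h 37 C; ONE-Glo added, 30 min RT; luminescence read. Agonist mode, qHTS.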
# [6] = qHTS RealTime-Glo MT Cell Viability Assay in HEK293 cells - 32 hour (AID 1224868); note: nearly all actives have a fitted effect of over 50% in size; note: potency is the fitted concentration of half-maximal effect; for activity change, negative = cytotoxic: top concentration of the series differs between compounds
# Outline: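 Viability tracked continuously by luminescence as live cells reduce a prosubstrate for NanoLuc; HEK293 cells preincubated 5 h, compound-treated at 37 C, and read at 0, 8, 16, 24, 32 and 40 h.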
# [7] = A CellTox Green Cytotoxicity Assay to monitor cytotoxicity in HEK293 cells - 0 hour (AID 1224869); note: nearly all actives have a fitted effect of over 50% in size
# Outline: (§1)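 Nonlytic real-time cytotoxicity: HEK293 + CellTox Green reagent plated, 5 h preincubation, pintool compound addition (23 nL in DMSO), 37 C for 40 h, fluorescence measured at successive time points.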
# [8] = qHTS RealTime-Glo MT Cell Viability Assay in HepG2 cells - 40 hour (AID 1224870); note: nearly all actives have a fitted effect of over 50% in size
# Outline: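 Real-time viability: cells seeded at 600 per well together with NanoLuc and cell-permeant prosubstrate, compounds added after 5 h incubation. Luminescence tracked at 0, 8, 16, 24, 32 and 40 h of exposure.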
# [9] = A CellTox Green Cytotoxicity Assay to monitor cytotoxicity in HEK293 cells - 40 hour (AID 1224871); note: nearly all actives have a fitted effect of over 45% in size; note: potency is the fitted concentration of half-maximal effect
# Outline: as §1
# [10] = qHTS RealTime-Glo MT Cell Viability Assay in HepG2 cells - 24 hour (AID 1224867); note: nearly all actives have a fitted effect of over 50% in size
# Outline: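 Viability was tracked continuously by NanoLuc luminescence from prosubstrate reduced by living HepG2 cells, at successive time points over 40 h of compound exposure. Cells with reagent were preincubated 5 h at 37 °C before compound addition.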
compound,measurement,setting,value
C=CC(=C)CCCC(C)(C)OC(C)=O,Potency,[1],inactive
same,outcome,[2],inactive
same,Potency,[3],inactive
same,Potency,[4],inactive
same,"activity change, positive = activation",[5],-5.77%
same,Potency,[6],inactive
same,Potency,[7],inactive
same,Potency,[8],inactive
same,Potency,[9],inactive
C=CC(=O)NCOCC(C)C,Potency,[1],inactive
same,outcome,[2],inactive
same,Potency,[3],inactive
same,Potency,[10],inactive
same,Potency,[6],inactive
same,Potency,[7],inactive
same,Potency,[8],inactive
CCCCCCCCCCOS(=O)(=O)O,Potency,[1],inactive
same,outcome,[2],inactive
same,Potency,[3],inactive
same,Potency,[10],inactive
same,Potency,[6],inactive
same,Potency,[7],inactive
same,Potency,[8],inactive
same,Potency,[9],inactive
CC(C)(C)C(=O)C(Oc1ccc(Cl)cc1)n1ccnc1 (stereo unspecified),Potency,[1],inactive
same,outcome,[2],inactive
same,Potency,[3],inactive
same,"activity change, positive = activation",[5],-21.7% [at 42.5 µM]
same,Potency,[10],inactive
same,Potency,[7],inactive
same,Potency,[8],inactive
same,Potency,[9],inactive
CCCCCCCCSCCO,Potency,[1],inactive
same,outcome,[2],inactive
same,Potency,[3],inactive
same,Potency,[4],inactive
same,"activity change, positive = activation",[5],-3.95%
same,Potency,[6],inactive
same,Potency,[7],inactive
same,Potency,[8],inactive
same,Potency,[9],inactive
CC1=CC(O)CC(C)(C)C1 (stereo unspecified),Potency,[1],inactive
same,outcome,[2],inactive
same,Potency,[3],inactive
same,"activity change, positive = activation",[5],1.93%
same,Potency,[10],inactive
same,Potency,[6],inactive
same,Potency,[7],inactive
CCOC(=O)C(C)Oc1ccc(Oc2nc3ccc(Cl)cc3o2)cc1 (stereo unspecified),Potency,[1],inactive
same,outcome,[2],inactive
same,Potency,[3],inactive
same,Potency,[4],inactive
same,"activity change, positive = activation",[5],-11.6%
same,Potency,[6],49 µM (active)
same,Potency,[7],inactive
same,Potency,[9],inactive
CC(=O)Oc1ccc2c(c1)CC[C@@H]1[C@@H]2CC[C@]2(C)[C@@H](O)CC[C@@H]12,Potency,[1],inactive
same,outcome,[2],inactive
same,Potency,[3],inactive
same,"activity change, positive = activation",[5],-29.3% [at 42.5 µM]
same,Potency,[10],inactive
same,Potency,[6],9.52 µM (active)
same,Potency,[7],inactive
same,Potency,[8],inactive
CCOC(=O)/C=C/C(=O)O,Potency,[1],inactive
same,outcome,[2],inactive
same,Potency,[3],inactive
same,Potency,[10],inactive
same,Potency,[6],inactive
same,Potency,[7],inactive
same,Potency,[8],inactive
same,Potency,[9],inactive
CCCCC(=O)O[C@]1(C(=O)CO)CC[C@H]2[C@@H]3CCC4=CC(=O)CC[C@]4(C)[C@H]3[C@@H](O)C[C@@]21C,Potency,[1],inactive
same,outcome,[2],inactive
same,Potency,[3],inactive
same,"activity change, positive = activation",[5],-22.8% [at 42.5 µM]
same,Potency,[6],inactive
same,Potency,[7],inactive
same,Potency,[8],inactive
same,Potency,[9],inactive
CN(C)CCOC1=Cc2ccccc2Sc2ccc(Cl)cc21,Potency,[1],inactive
same,outcome,[2],inactive
same,Potency,[3],inactive
same,"activity change, positive = activation",[5],-11.9% [at 42.5 µM]
same,Potency,[6],inactive
same,Potency,[7],inactive
COC(=O)[C@@H]1CC2=CC(=O)CC[C@]2(C)[C@@]23O[C@@H]2C[C@@]2(C)[C@@H](CC[C@@]24CCC(=O)O4)[C@H]13,Potency,[1],inactive
same,outcome,[2],inactive
same,Potency,[3],inactive
same,Potency,[10],inactive
same,Potency,[6],inactive
same,Potency,[7],inactive
same,Potency,[8],inactive
same,Potency,[9],inactive
CCOCCn1c(C2CCN(CCc3ccc(C(C)(C)C(=O)O)cc3)CC2)nc2ccccc21,Potency,[1],inactive
same,outcome,[2],inactive
same,Potency,[3],inactive
same,Potency,[10],inactive
same,Potency,[6],inactive
same,Potency,[7],inactive
same,Potency,[8],inactive
same,Potency,[9],inactive
Cc1occc1C(=O)Nc1ccc(C(=O)N2CCC(F)(F)/C(=C\C(=O)N3CCC(N4CCCCC4)CC3)c3ccccc32)cc1,Potency,[1],inactive
same,outcome,[2],inactive
same,Potency,[3],inactive
same,Potency,[4],inactive
same,"activity change, positive = activation",[5],-12.3% [at 42.5 µM]
same,Potency,[6],10.8 µM (active)
same,Potency,[7],inactive
same,Potency,[8],inactive
same,Potency,[9],inactive
CCCOc1ccc(S(=O)(=O)N2CCN(CC)CC2)cc1-c1nc2c(CC)n(Cc3ccccn3)nc2c(=O)[nH]1,Potency,[1],inactive
same,outcome,[2],inactive
same,Potency,[3],inactive
same,"activity change, positive = activation",[5],-21.4%
same,Potency,[10],inactive
same,Potency,[7],inactive
same,Potency,[9],inactive
CCCCC/C(=C\c1ccccc1)CO,Potency,[1],inactive
same,outcome,[2],inactive
same,Potency,[3],112 µM (active)
same,Potency,[10],inactive
same,Potency,[6],inactive
same,Potency,[7],inactive
same,Potency,[8],inactive
same,Potency,[9],43.1 µM (active)
O=C(CS)OCCOC(=O)CS,Potency,[1],inactive
same,outcome,[2],inactive
same,Potency,[3],inactive
same,"activity change, positive = activation",[5],-27.9%
same,Potency,[6],inactive
same,Potency,[7],inactive
same,Potency,[8],inactive
same,Potency,[9],inactive
NC(=O)N(O)[C@@H]1C=C[C@H](Oc2cccc(Oc3ccc(F)cc3)c2)C1,Potency,[1],inactive
same,outcome,[2],inactive
same,Potency,[3],inactive
same,Potency,[4],inactive
same,"activity change, positive = activation",[5],-15%
same,Potency,[7],inactive
same,Potency,[8],inactive
same,Potency,[9],43.6 µM (active)
CC1CC(=O)NN=C1c1ccc(NCC(C)(C)NCC(O)COc2cc(Cl)ccc2C#N)cc1 (stereo unspecified),Potency,[1],inactive
same,outcome,[2],inactive
same,Potency,[3],inactive
same,"activity change, positive = activation",[5],-15% [at 42.5 µM]
same,Potency,[10],inactive
same,Potency,[7],inactive
same,Potency,[8],inactive
same,Potency,[9],inactive
CCCOC(=O)c1ccc(N)cc1,Potency,[1],inactive
same,outcome,[2],inactive
same,Potency,[3],inactive
same,"activity change, positive = activation",[5],-13.8% [at 42.5 µM]
same,Potency,[10],inactive
same,Potency,[7],inactive
same,Potency,[8],inactive
same,Potency,[9],inactive
CCCC(=O)O[C@]1(C(=O)COC(=O)CC)CC[C@H]2[C@@H]3CCC4=CC(=O)CC[C@]4(C)[C@H]3[C@@H](O)C[C@@]21C,activation (H2AX phosphorylation),[1],-1.56% [at 31.6 µM]
same,activation,[2],-2.77% [at 15.8 µM]
same,"activity change, negative = cytotoxicity",[3],1.02% [at 31.6 µM]
same,"activity change, negative = cytotoxicity",[10],1.66% [at 15.8 µM]
same,"activity change, negative = cytotoxic",[6],-2.43% [at 15.8 µM]
same,cytotoxicity,[7],-7.53% [at 15.8 µM]
same,"activity change, negative = cytotoxic",[8],-0.605% [at 15.8 µM]
same,cytotoxicity increase,[9],-16.6% [at 15.8 µM]
C=C(C)C(=O)OCCOC(=O)CC(C)=O,Potency,[1],inactive
same,outcome,[2],inactive
same,Potency,[3],inactive
same,Potency,[10],inactive
same,Potency,[6],inactive
same,Potency,[7],inactive
same,Potency,[8],inactive
same,Potency,[9],inactive
C=CC(C)=CCC=C(C)C,Potency,[1],inactive
same,outcome,[2],inactive
same,Potency,[3],inactive
same,Potency,[10],inactive
same,Potency,[6],inactive
same,Potency,[7],inactive
same,Potency,[8],inactive
same,Potency,[9],inactive
CC(=O)OCC(=O)[C@H]1CC[C@H]2[C@@H]3CCC4=CC(=O)CC[C@]4(C)[C@H]3CC[C@]12C,Potency,[1],inactive
same,outcome,[2],inactive
same,Potency,[3],inactive
same,Potency,[4],21.1 µM (active)
same,"activity change, positive = activation",[5],-35.1% [at 42.5 µM]
same,Potency,[7],inactive
O=C(O)c1ccccc1NCCc1ccccc1,Potency,[1],inactive
same,outcome,[2],inactive
same,Potency,[3],inactive
same,Potency,[4],inactive
same,Potency,[10],inactive
same,Potency,[6],inactive
same,Potency,[7],inactive
same,Potency,[9],inactive
